Compound activity deposited in PubChem by several laboratories.
This is a sample that favours compounds with a hit; in the whole collection about 3.7% have one here.
tim23-1 inh – tim23-1 yeast growth inhibition. inhibition, % at 20 µM. S. cerevisiae tim23-1 growth, BacTiter-Glo luminescence, 24 h. 330,000 tested, 1.3% active;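 active = growth inhibition of the mutant yeast at or above 50%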;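 also: temperature-sensitive mutant grown at 25 °C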
TIM10 inh – growth inhibitors of TIM10 yeast strain; S. cerevisiae TIM10 strain growth, BacTiter-Glo luminescence, 24 h; inhibition, % at 10 µM; 330,000 tested, 1.4% active; AID 463195;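 active = inhibition of 40% or more at the single tested concentration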;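 also: wild-type TIM10 isogenic control strain grown at permissive 25 °C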
PfHsp90 set2 – growth inhibition of yeast expressing Plasmodium Hsp90; AID 504621; 310,000 tested, 0.32% active; S. cerevisiae expressing PfHsp90, BacTiter-Glo ATP, 48 h; yeast lacking PDR1 and PDR3 efflux regulators; inhibition, % at 9.4 µM;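 active = every replicate shows inhibition above about 80%, whatever the replicate mean, limit read from the data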
tim10-1 inh – growth inhibitors of tim10-1 mutant yeast; 330,000 tested, 2.2% active; inhibition, % at 20 µM; S. cerevisiae tim10-1 ts strain growth, BacTiter-Glo, 24 h;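 active = inhibition of at least 40%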;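 also: mutant grown at 25 °C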
Rce1 inhib – yeast Ras-converting enzyme inhibition; Q03530; 290,000 tested, 0.27% active; calls only; yeast membranes, quenched prenylated peptide cleavage fluorescence; AID 2563;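 active = fall in fluorescence gain of 50% or more versus controls, with final raw signal at or below 3038400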
Target sequence (Q03530 whole entry, looked up): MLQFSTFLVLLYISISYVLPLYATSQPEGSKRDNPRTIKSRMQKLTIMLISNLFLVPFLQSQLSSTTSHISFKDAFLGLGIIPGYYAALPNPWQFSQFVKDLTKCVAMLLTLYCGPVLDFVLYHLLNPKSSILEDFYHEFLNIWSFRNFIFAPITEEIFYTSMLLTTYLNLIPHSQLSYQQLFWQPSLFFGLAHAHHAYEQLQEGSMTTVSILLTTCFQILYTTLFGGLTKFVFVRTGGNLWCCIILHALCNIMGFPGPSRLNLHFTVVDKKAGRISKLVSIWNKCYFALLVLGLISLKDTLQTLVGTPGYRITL
Each line names hits and unclear results; the compound was inactive in the other large screens.

O=C(NC1CCN(C(=S)NCc2ccco2)CC1)C12CC3CC(CC(C3)C1)C2	none
CCCc1cc(=O)oc2cc(OCc3ccc(C(=O)O)cc3)ccc12	PfHsp90 set2 109
CCCCCC[N+](C)(C)CC/C=C1/c2ccccc2Sc2ccc(Cl)cc21	none
COc1ccc(Cl)cc1NC(=O)NCc1ccco1	none
COc1cc(-c2nc3ccccn3c2NCC2CCCO2)ccc1O (configuration not stated)	Rce1 inhib active
CC(C)(C)c1cc(CN2CCN(CCO)CC2)cc(C(C)(C)C)c1O	none (no result: PfHsp90 set2)
Cc1nn(-c2nc3ccccc3[nH]2)c(=O)c2ccccc12	PfHsp90 set2 90 (no result: tim23-1 inh, TIM10 inh, tim10-1 inh, Rce1 inhib)
O=[N+]([O-])c1ccc(N=Nc2c(Cl)cc(O)cc2Cl)cc1	PfHsp90 set2 131 (no result: tim23-1 inh, TIM10 inh, tim10-1 inh)
Cc1cccc(C)c1OCC(=O)NNC(=S)NC(=O)C1CC1	PfHsp90 set2 104
COc1ccccc1C(=O)O[C@H]1[C@H](Cc2ccccc2)NS(=O)(=O)[C@H]2C[C@@H]3C=C[C@]12O3	none (no result: Rce1 inhib)
Oc1ccc(-c2nc3ccccn3c2NCc2ccco2)cc1	Rce1 inhib active
CCCC(=O)N1CCN(c2ccc(NC(=O)c3cc4ccccc4o3)cc2Cl)CC1	Rce1 inhib active
O=C(/C=C/c1ccccc1)CCN1CCCCC1	PfHsp90 set2 117 (no result: tim23-1 inh, TIM10 inh, tim10-1 inh, Rce1 inhib)
COCCN1Cc2cccc(C(=O)Nc3cccnc3)c2C1=O	none (no result: Rce1 inhib)
Cc1ccc(Nc2nc(-c3ccc(S(=O)(=O)N4CCOCC4)cc3)cs2)cc1Cl	Rce1 inhib active
Cc1ccc(C(=O)C(SC(C)(C)C)n2cncn2)cc1 (configuration not stated)	PfHsp90 set2 83
CCOc1ccc(-c2cn(-c3ccc(OC)cc3)c(SC)n2)cc1	none
CCN(CC)CCN(C(=O)/C=C/c1cccs1)c1nc2ccc(OC)cc2s1	none (no result: tim23-1 inh, TIM10 inh, tim10-1 inh, Rce1 inhib)
C=CCNc1nc2ccccc2nc1NS(=O)(=O)c1ccc(F)cc1	none
COc1ccc(S(=O)(=O)NC2CC3CCC2C3)cc1Br (configuration not stated)	PfHsp90 set2 114
c1ccc2c(-c3cn4ccccc4n3)c[nH]c2c1	Rce1 inhib active (no result: PfHsp90 set2)
NC(=O)[C@H]1CC2(CC(c3cccc(NC(=O)COc4ccc(Cl)cc4)c3)=NO2)CN1C(=O)C(c1ccccc1)c1ccccc1 (some centres not stated)	Rce1 inhib active
CSc1ccccc1C(=O)C1CCCN(C(=O)c2cncs2)C1 (configuration not stated)	none
COc1ccc(CCNC(=O)CSC2=NS(=O)(=O)c3ccccc3N2)cc1OC	none
Cc1nn(-c2ccc(Cl)cc2)c(Cl)c1/C=C(\C#N)C(N)=O	none
O=C(N/N=C/c1cn(Cc2ccccc2)c2ccccc12)c1cc(O)cc(O)c1	Rce1 inhib active
Nc1cccc2c1C(=O)N(C(=O)/C=C/c1cccc(Br)c1)C2=O	none (no result: tim23-1 inh, TIM10 inh, tim10-1 inh)
CCCCn1c(CN2CCN(c3ccccc3)CC2)nc2c1c(=O)n(C)c(=O)n2C	none
CC(=O)c1nn(-c2cccc(C)c2)cc1C(=O)c1cccc(Br)c1	none
Cc1nc(NC(=S)NC(=O)c2cccs2)ccc1Br	none
Cc1ccc(S(=O)(=O)N2CCN(C(=O)c3cc4c(s3)CCCC4)CC2)c(C)c1	none (no result: Rce1 inhib)
Cc1cc(OCc2cc(C(=O)NCCN3CCCCC3CO)no2)cc(C)c1Cl (configuration not stated)	none
Cc1cc(NC(=O)c2c(Br)c(C)nn2C)no1	none
O=C(COC(=O)/C=C/c1cn(-c2ccccc2)nc1-c1ccc2c(c1)OCCO2)NC1CCS(=O)(=O)C1 (configuration not stated)	Rce1 inhib active
COCC(C)n1c(C)cc(C(=O)COC(=O)C2=NN(c3ccccc3)C(=O)CC2)c1C (configuration not stated)	none (no result: PfHsp90 set2)
COc1ccc(S(=O)(=O)NC2CC3CCC2C3)cc1Cl (configuration not stated)	PfHsp90 set2 141
Cc1ccc(S(=O)(=O)N2CCCCC2)cc1NC(=O)COC(=O)c1ccc(=O)[nH]c1	none (no result: Rce1 inhib)
CSc1ccc(C(=O)C2CCCN(C(=O)c3ccsc3)C2)cc1 (configuration not stated)	none
Cn1c(N2CCCC2)nc2c1c(=O)n(Cc1ccc(F)cc1)c(=O)n2C	none
O=C(CSc1nc(=O)n2ccccc2n1)N1CCCc2ccccc21	none
O=C(CC(Nc1ccc(F)cc1)c1ccccc1)c1ccccc1 (configuration not stated)	Rce1 inhib active
CC(Sc1nnc2n1CCCCC2)C(=O)Nc1ccccc1[N+](=O)[O-] (configuration not stated)	none (no result: Rce1 inhib)
O=S1(=O)c2ccccc2C(CCO)N1Cc1ccccc1 (configuration not stated)	none
CC[C@H](C)/C=C/C1=CC2=C(Cl)C(=O)[C@@]3(C)OC(=O)C(C(=O)[C@H](C)[C@@H](C)O)=C3C2=CO1	PfHsp90 set2 104
COC(=O)CSc1nc(N)c2c3c(sc2n1)C(c1ccccc1)SC(c1ccccc1)C3 (configuration not stated)	Rce1 inhib active
Cc1ccc(-n2c(Cl)c(Cl)nc(Cl)c2=O)cc1	PfHsp90 set2 105 (no result: tim23-1 inh, TIM10 inh, tim10-1 inh, Rce1 inhib)
Cc1ccc(OCC(=O)Nc2ccc(S(=O)(=O)N3CCOCC3)cc2)c(Br)c1	Rce1 inhib active
COCc1c(Br)c(C)[nH]c(=O)c1C#N	Rce1 inhib active
CCn1c2ccccc2c2cc(/C=N/NC(=O)c3cc(O)cc(O)c3)ccc21	Rce1 inhib active
CCC(=O)N1CCN(c2ccc(NC(=O)c3cc4ccccc4o3)cc2Cl)CC1	Rce1 inhib active
COC(=O)c1cnc(Oc2ccc(NC(=O)NC(=O)c3ccccc3Cl)cc2)cc1C(F)(F)F	none
CCn1c2ccccc2c2cc(/C=N/NC(=O)c3ccc(O)cc3)ccc21	Rce1 inhib active
Cc1ccc(S(=O)(=O)Nc2ccccc2C(=O)NCC2CCCO2)cc1 (configuration not stated)	Rce1 inhib active (no result: PfHsp90 set2)
NC(=O)[C@@H]1CC2(CC(c3cccc(NC(=O)CC(c4ccccc4)c4ccccc4)c3)=NO2)CN1C(=O)c1ccc(Cl)cc1 (some centres not stated)	Rce1 inhib active
Cc1ccc2nc(-c3cccc(NS(C)(=O)=O)c3)cc(-c3ccccc3)c2c1	PfHsp90 set2 100
Cc1ccc(C(=O)N/C(=C/c2ccco2)C(=O)Nc2cccc(C(=O)O)c2)cc1	Rce1 inhib active (no result: PfHsp90 set2)
CCc1cc(=O)oc2cc(OCC(=O)N3CCC(C(=O)O)CC3)ccc12	Rce1 inhib active
COc1ccc(/C(N)=N/OC(=O)Cc2ccc(C)cc2)cc1OC	none
Cc1cc(NC(=O)COC(=O)c2cc(S(=O)(=O)N3CCOCC3)ccc2N2CCCCC2)no1	none
COc1cc(-c2nc3ccccn3c2/N=C/c2ccccc2)ccc1O	Rce1 inhib active
Cc1ccc(-c2ccc(=O)n(CC(=O)N3CCN(c4cccc(C)c4)C(C)C3)n2)cc1 (configuration not stated)	none
CCc1cc(N2CCOCC2)cc2c1[nH]c1ccccc12	Rce1 inhib active
CCOC(=O)C1CCN(C(=O)/C=C/c2ccc(S(=O)(=O)N3CCOCC3)cc2)CC1	none (no result: Rce1 inhib)
